# T1: GNAZ 2-355 G-alpha (domain begin residue: 2, domain end residue: 355), P19086
# T1 chain: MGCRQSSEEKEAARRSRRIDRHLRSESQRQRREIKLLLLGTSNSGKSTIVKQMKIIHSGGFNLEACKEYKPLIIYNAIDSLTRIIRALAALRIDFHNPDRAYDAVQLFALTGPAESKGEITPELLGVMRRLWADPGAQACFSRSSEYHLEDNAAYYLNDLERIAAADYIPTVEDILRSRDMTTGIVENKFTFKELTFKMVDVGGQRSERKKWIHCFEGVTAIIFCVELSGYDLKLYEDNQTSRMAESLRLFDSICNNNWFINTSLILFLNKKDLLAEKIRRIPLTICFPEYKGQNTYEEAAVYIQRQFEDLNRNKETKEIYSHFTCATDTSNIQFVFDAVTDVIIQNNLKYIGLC
# T2: GIGYF1 448-540 GYF (domain begin residue: 448, domain end residue: 540), O75420
# T2 chain: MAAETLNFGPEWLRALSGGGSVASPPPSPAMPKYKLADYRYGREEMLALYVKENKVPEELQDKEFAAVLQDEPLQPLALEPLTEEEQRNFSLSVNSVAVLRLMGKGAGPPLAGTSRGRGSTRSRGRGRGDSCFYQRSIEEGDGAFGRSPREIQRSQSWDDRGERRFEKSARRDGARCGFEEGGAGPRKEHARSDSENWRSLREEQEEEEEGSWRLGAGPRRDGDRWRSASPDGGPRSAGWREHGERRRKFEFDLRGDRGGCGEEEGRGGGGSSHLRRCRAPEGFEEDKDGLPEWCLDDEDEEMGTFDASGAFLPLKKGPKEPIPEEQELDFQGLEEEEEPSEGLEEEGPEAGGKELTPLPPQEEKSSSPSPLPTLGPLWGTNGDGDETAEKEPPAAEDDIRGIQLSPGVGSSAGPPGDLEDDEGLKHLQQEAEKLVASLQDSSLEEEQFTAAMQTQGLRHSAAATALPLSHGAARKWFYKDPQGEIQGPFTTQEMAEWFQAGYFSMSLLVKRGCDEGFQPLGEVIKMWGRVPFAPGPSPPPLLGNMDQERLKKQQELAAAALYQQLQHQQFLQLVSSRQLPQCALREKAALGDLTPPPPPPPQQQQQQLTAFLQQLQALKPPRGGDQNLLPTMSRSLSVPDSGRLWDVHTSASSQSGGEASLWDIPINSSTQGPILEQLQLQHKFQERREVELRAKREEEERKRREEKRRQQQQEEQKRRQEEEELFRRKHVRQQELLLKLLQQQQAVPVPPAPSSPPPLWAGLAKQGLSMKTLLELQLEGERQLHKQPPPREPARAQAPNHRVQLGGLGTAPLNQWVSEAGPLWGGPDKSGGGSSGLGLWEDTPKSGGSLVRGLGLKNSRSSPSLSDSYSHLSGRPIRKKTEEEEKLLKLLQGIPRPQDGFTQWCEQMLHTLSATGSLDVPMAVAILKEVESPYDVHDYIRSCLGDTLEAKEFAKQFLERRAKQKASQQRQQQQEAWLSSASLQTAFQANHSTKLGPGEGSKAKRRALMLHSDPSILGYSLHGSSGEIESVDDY
# T3: GNA14 2-355 G-alpha (domain begin residue: 2, domain end residue: 355), O95837
# T3 chain: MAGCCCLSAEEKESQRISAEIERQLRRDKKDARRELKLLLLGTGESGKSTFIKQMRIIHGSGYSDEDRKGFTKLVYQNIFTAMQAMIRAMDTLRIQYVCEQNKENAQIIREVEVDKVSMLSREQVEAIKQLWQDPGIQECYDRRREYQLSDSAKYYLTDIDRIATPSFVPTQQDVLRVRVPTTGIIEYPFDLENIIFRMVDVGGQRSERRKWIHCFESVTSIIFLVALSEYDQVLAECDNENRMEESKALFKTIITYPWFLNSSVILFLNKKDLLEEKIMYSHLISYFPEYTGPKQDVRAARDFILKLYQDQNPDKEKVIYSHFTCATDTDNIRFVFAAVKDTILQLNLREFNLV
# T4: GIGYF2 507-602 GYF (domain begin residue: 507, domain end residue: 602), Q6Y7W6
# T4 chain: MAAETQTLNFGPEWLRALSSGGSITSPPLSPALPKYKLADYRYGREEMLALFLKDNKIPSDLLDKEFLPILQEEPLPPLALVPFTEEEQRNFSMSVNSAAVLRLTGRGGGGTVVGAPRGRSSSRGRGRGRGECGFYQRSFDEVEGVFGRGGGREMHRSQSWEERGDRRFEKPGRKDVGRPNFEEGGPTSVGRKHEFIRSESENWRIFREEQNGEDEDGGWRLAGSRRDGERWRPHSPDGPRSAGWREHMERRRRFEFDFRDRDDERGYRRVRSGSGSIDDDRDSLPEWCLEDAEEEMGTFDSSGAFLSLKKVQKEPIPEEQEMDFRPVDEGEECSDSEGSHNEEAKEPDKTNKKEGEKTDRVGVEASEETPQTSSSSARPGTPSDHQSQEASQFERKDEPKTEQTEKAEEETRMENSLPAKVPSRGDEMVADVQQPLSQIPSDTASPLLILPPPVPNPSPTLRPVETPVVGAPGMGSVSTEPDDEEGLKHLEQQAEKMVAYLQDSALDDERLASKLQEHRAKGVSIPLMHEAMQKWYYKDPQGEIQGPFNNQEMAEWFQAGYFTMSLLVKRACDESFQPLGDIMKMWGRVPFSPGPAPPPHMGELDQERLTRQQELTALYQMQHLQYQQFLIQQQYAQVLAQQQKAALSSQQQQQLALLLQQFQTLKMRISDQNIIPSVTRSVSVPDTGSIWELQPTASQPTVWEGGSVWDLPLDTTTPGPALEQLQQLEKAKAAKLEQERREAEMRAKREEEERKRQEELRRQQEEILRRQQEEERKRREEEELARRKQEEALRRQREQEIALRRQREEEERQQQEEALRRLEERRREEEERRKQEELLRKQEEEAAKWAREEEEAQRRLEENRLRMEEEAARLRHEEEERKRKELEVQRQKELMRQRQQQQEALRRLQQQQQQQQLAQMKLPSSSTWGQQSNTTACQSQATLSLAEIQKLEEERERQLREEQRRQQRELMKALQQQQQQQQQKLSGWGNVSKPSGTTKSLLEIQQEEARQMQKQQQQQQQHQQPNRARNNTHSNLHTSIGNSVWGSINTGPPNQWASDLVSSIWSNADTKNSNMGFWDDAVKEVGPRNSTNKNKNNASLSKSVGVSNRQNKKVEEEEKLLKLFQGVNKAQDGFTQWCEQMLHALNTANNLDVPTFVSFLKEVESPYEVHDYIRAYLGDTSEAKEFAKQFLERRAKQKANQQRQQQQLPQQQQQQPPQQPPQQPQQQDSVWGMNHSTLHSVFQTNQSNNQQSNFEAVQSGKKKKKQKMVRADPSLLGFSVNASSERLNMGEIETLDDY
# What was measured:
# Assay in all cases: phage ELISA signal ratio (GST-PRM binding over GST background); higher = stronger binding of peptide-phage to the PRM
# [1] = target: T1, GNAZ 2-355 G-alpha (domain begin …
# Outline: (§1)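 Approximately 48 individual clones from selection rounds 4 and 5 were tested by phage ELISA, and those scoring positive were sequenced. They came from five rounds of selecting an M13 phage library of randomized, cysteine-free, glycine-flanked hexadecapeptides on the gene-8 major coat protein against human peptide recognition domains fused to the C-terminus of glutathione S-transferase (GST) in 96-well plates. Each figure in the table is the ELISA signal on the GST-domain fusion relative to the signal on GST alone.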
# [2] = target: T2, GIGYF1 448-540 GYF (domain begin …
# Outline: as §1
# [3] = target: GNAI1 2-354 G-alpha (domain begin residue: 2, domain end residue: 354), P63096
# Outline: as §1
# [4] = target: GGA3 579-723 Alpha_adaptinC2 (domain begin residue: 579, domain end residue: 723)
# Outline: as §1
# [5] = target: GGA3 1-153 VHS (domain begin residue: 1, domain end residue: 153)
# Outline: as §1
# [6] = target: T3, GNA14 2-355 G-alpha (domain begin …
# Outline: as §1
# [7] = target: T4, GIGYF2 507-602 GYF (domain begin …
# Outline: as §1
# Chain of GNAI1 2-354 G-alpha (domain begin residue: 2, domain end residue: 354), P63096 (P63096 whole entry): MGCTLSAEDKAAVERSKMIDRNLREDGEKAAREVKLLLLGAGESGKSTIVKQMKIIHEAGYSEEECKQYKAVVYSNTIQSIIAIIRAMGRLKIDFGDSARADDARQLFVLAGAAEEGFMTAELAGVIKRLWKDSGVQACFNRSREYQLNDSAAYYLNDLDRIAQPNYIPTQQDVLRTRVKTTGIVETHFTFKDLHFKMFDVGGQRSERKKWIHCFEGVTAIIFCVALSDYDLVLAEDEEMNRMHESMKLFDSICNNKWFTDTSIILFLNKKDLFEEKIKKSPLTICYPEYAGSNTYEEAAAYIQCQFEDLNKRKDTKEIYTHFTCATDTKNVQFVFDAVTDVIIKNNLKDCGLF
binder,measurement,setting,value
WSLMDDVSPWWEMEQI,phage ELISA signal ratio,[1],20.5
WETWFEQKEVLIDAYY,phage ELISA signal ratio,[1],14.6
DHWGPPGLTWHVMERA,phage ELISA signal ratio,[2],10.1
WRWDEYDHQFVEEVQM,phage ELISA signal ratio,[1],25.2
IPDWLVDYEWGQWVEG,phage ELISA signal ratio,[3],31.6
DEWGQWQLHESVFLME,phage ELISA signal ratio,[4],27.9
QTDDPMWIPHQWFQAG,phage ELISA signal ratio,[5],23.1
YHDTGLSNEWFMIRYF,phage ELISA signal ratio,[3],18
QPDQIRFGPYISFSAI,phage ELISA signal ratio,[6],24.3
DAHWWEEPWFIKSQEE,phage ELISA signal ratio,[3],13.8
PGSENEAEYWFNIMRQ,phage ELISA signal ratio,[1],19.7
WVWDYSQDQWVPASVQ,phage ELISA signal ratio,[1],17.2
VSYEWWMPGDTQMMEV,phage ELISA signal ratio,[1],11.2
NEWDIPLLDLTMLPWA,phage ELISA signal ratio,[1],8.79
EGMGPPGFWVGSDLRG,phage ELISA signal ratio,[7],14.7
DMTRAVFWEFWDHLDV,phage ELISA signal ratio,[1],7.78
SFTWDSFESYVEPWKY,phage ELISA signal ratio,[4],9.04
EDSGLEWFMQWSHGYV,phage ELISA signal ratio,[1],13.9
MLPFQDWYTQDDVLMN,phage ELISA signal ratio,[1],17.6
EMDVEMWFPHFMNHSF,phage ELISA signal ratio,[5],34.5
DGDVQKWGPYYSFTQQ,phage ELISA signal ratio,[6],28.9
WWEAPWAMEMLDEETG,phage ELISA signal ratio,[3],16.6
NMFMPPGFAPQQVQMH,phage ELISA signal ratio,[7],13.9
DVPPLWMMAEYSFPWE,phage ELISA signal ratio,[1],5.11
QPPPGWVPSTELLEFL,phage ELISA signal ratio,[7],23.1
MPFDHWTMDDVEMLVL,phage ELISA signal ratio,[1],17.5
DVEPLWSQWVTWDWQE,phage ELISA signal ratio,[1],11.1
HEEGMAEQWFWLHFAP,phage ELISA signal ratio,[1],11.9
GPPGFHQHADVMRYEM,phage ELISA signal ratio,[2],20.9

# Reference: the supplement of paper PMC7724964
